Results filed as inconclusive are left out. The source made the active and inactive calls. The call rests on the fitted dose curve; in most records, active means well fitted inhibition curve with a large enough effect; inconclusive means small, poorly fitted or top-dose-only effect; inactive means no such curve, though single readings can be large or run the other way.
Test: qHTS to identify inhibitors of the type 1 interferon - major histocompatibility complex class I in skeletal muscle: tertiary screen by RT-qPCR
Conditions: C25cl48 human myoblasts, IFN-beta, HLA-B RT-qPCR, 24 h; series mostly up to 49.8 µM; activity change, negative = inhibition: at the top concentration
Text: Assay Submitter (PI): Travis B. Kinder Ph.D. & James Inglese Ph.D. Assay Development and Screening Technology Laboratory (ADST) National Center for Advancing Translational Sciences (NCATS), Rockville, MD National Institute of Health (NIH), Bethesda, Maryland Idiopathic inflammatory myopathies, collectively referred to as myositis, are a group of rare autoimmune diseases characterized by skeletal muscle inflammation, weakness, and usually accompanied by systemic pathologies of the skin, lungs, or vasculature. Current immunosuppressive therapies and glucocorticoids are often not curative and are accompanied by harsh side effects, especially in children with juvenile myositis. We initiated a drug repurposing and development program to identify more targeted, less toxic therapeutics to treat myositis. Although its cause is not known, muscle from a subset of patients have an abundance of the inflammatory type 1 interferon (IFN) and a down-stream product major histocompatibility complex class I (MHC class I), which are both thought to contribute to damage and weakness. We conducted quantitative high throughput screening (qHTS) on 6,576 compounds (4,679 unique) through a series of cell-based assays to identify those that inhibit the IFN-stimulated expression of MHC class I in muscle precursor cells (myoblasts). The compound identification and evaluation strategy utilized a primary screen with reporter-tagged MHC class I in genome-engineered myoblasts, ATP content counter screen for viability, HLA-ABC immunofluorescence secondary screen, and HLA-B RT-qPCR tertiary screen. To determine if active compounds identified by qHTS in HLA-B HiBit reporter cells, and confirmed by HLA-ABC immunofluorescence, can inhibit the transcription of HLA-B mRNA, compounds were assayed by RT-qPCR. Briefly, 62 compounds identified from primary, counter, and secondary screening as inhibitory with minimal cytotoxicity were dispensed into 384-well plates using acoustic dispensing in a 6-point, 1:7 titration with a high final concentration of 10 uM. Normal immortalized human myoblasts C25cl48 were added to the plate with 4.0 ng/ml human IFN-beta for 24 hours, and cells were harvested and assayed by the Cells-to-Ct kit with TaqMan assays (Thermo Fisher).
PROTOCOL TABLE (as described by Inglese et al., 2007) SEQUENCE No. (e.g., 1, 2, 3, etc.); […] (e.g., Cells, Incubation, Reagent, etc.); VALUE; DESCRIPTION 0; Compounds; 150 nl; Follow-up compounds dispensed at 150 nl/well with Labcyte Echo 655 acoustic dispenser into one Corning white/clear bottom, high base TC 384-well plates (3765) 1a; Cells; 30 uL; Using a p200 manual pipette, seed 780 cells/well into 1 plate in 30 ul/well of iHSKM growth medium without dexamethasone into columns wells A1-A6. […]
With `N#CCNC(=O)c1ccc(-c2ccnc(Nc3ccc(N4CCOCC4)cc3)n2)cc1` the Potency was 23200 nM (active).
With `COc1cccc2c1C(=O)c1c(O)c3c(c(O)c1C2=O)C[C@@](O)(/C(CO)=N/NC(=O)CCCCCN1C(=O)C=CC1=O)C[C@@H]3O[C@H]1C[C@H](N)[C@H](O)[C@H](C)O1` the Potency was 4630 nM (active).
With `Cc1cc(Nc2nc(N[C@@H](C)c3ncc(F)cn3)ncc2Cl)n[nH]1` the Potency was 4130 nM (active).
With `CCN(CC)Cc1ccc2cc(COC(=O)Nc3ccc(C(=O)NO)cc3)ccc2c1` the Potency was 4130 nM (active).
For `C[C@@]12O[C@@H](C[C@]1(O)CO)n1c3ccccc3c3c4c(c5c6ccccc6n2c5c31)CNC4=O`, the Potency was 2600 nM (active).
With `Cc1ccc(NC(=O)NCc2ccc3c(c2)CN(C2CCC(=O)NC2=O)C3=O)cc1Cl` (configuration not stated) the “activity change, negative = inhibition” value was -1.86% (inactive).
For `O=C(/C=C/c1ccc(CN(CCO)CCc2c[nH]c3ccccc23)cc1)NO`, the Potency was 116 nM (active).
With `OC1CCC(Oc2cccc3cnc(Nc4ccc5nc[nH]c5c4)nc23)CC1` (configuration not stated) the Potency was 654 nM (active).
With `CS[C@H]1SC[C@@H]2C(=O)N(C)[C@H](C(C)C)C(=O)OC[C@H](NC(=O)c3cnc4ccccc4n3)C(=O)N[C@H](C)C(=O)N(C)[C@H]1C(=O)N(C)[C@H](C(C)C)C(=O)OC[C@H](NC(=O)c1cnc3ccccc3n1)C(=O)N[C@H](C)C(=O)N2C` the “activity change, negative = inhibition” value was -135% (inactive).
For `Cc1ncsc1-c1ccc([C@H](C)NC(=O)[C@@H]2C[C@@H](O)CN2C(=O)[C@@H](NC(=O)COCCCOCCNC(=O)C[C@@H]2N=C(c3ccc(Cl)cc3)c3c(sc(C)c3C)-n3c(C)nnc32)C(C)(C)C)cc1`, the “activity change, negative = inhibition” value was -104% (inactive).
For `CC(C)C[C@H](NC(=O)[C@H](CCc1ccccc1)NC(=O)CN1CCOCC1)C(=O)N[C@@H](Cc1ccccc1)C(=O)N[C@@H](CC(C)C)C(=O)[C@@]1(C)CO1`, the Potency was 1840 nM (active).
With `CN1CCN(c2cccc(Nc3nc4c(-c5ccc(S(C)(=O)=O)cc5)cccn4n3)c2)CC1` the Potency was 8230 nM (active).
With `Cc1ccc([N+](=O)[O-])cc1S(=O)(=O)N(C)/N=C/c1cnc2ccc(Br)cn12` the Potency was 232 nM (active).
With `Cc1[nH]c2ccccc2c1CCNCc1ccc(/C=C/C(=O)NO)cc1` the Potency was 29.2 nM (active).
For `N#CC[C@H](C1CCCC1)n1cc(-c2ncnc3[nH]ccc23)cn1`, the Potency was 1640 nM (active).
For `CCS(=O)(=O)N1CCN(c2ccc(Nc3ncc(C(N)=O)c(NC4CC4)n3)cc2)CC1`, the Potency was 5830 nM (active).
In the case of `Cc1ccc(-c2ncn(-c3ccc(Nc4nccc(-c5cccc(N6CCOCC6)c5)n4)cc3)n2)cn1`, the Potency is reported as 1460 nM (active).
In the case of `CC1=C(CO)C(=O)O[C@@H]([C@@H](C)[C@H]2CC[C@H]3[C@@H]4C[C@H]5O[C@]56[C@@H](O)C=CC(=O)[C@]6(C)[C@H]4CC[C@]23C)C1`, the Potency is reported as 1300 nM (active).
For `c1cc(Nc2cc(C3CC3)[nH]n2)nc(Nc2ccc3nc[nH]c3c2)n1`, the Potency was 654 nM (active).
For `C=C1C(=O)O[C@@H]2[C@H]3O[C@]3(C)CCC=C(C)CC[C@@H]12`, the Potency was 16400 nM (active).
For `COc1ccc(-c2nc(N3CCOCC3)c3sc(CN(C)c4ncc(C(=O)NO)cn4)cc3n2)cn1`, the Potency was 23.2 nM (active).
For `CC(=O)c1cnc2ccc(-c3cc(Cl)c(O)c(Cl)c3)nc2c1NC1CCC(CN(C)C)CC1` (configuration not stated), the Potency was 116 nM (active).
With `CC(=O)OCC(=O)[C@@]12OC(C)(C)O[C@@H]1C[C@H]1[C@@H]3C[C@H](F)C4=CC(=O)C=C[C@]4(C)[C@@]3(F)[C@@H](O)C[C@@]12C` the “activity change, negative = inhibition” value was -29.4% (inactive).
With `Cc1nc(Nc2n[nH]c3c2CN(C(=O)N[C@H](CN(C)C)c2ccccc2)C3(C)C)c2sccc2n1` the Potency was 1840 nM (active).
With `NC(=O)Nc1sc(-c2ccc(F)cc2)cc1C(N)=O` the Potency was 10400 nM (active).
For `NC(=O)c1cnc2[nH]ccc2c1NC1C2CC3C[C@H]1CC(O)(C3)C2` (some centres not stated), the Potency was 1640 nM (active).
For `OCCCNc1cc(-c2ccnc(Nc3cccc(Cl)c3)n2)ccn1`, the Potency was 116 nM (active).
In the case of `Cc1cc(O)c(-c2ccc([C@@H](C)CN(C)C)cc2)c2c1[nH]c(=O)c1sccc12`, the Potency is reported as 51.9 nM (active).
In the case of `CC(=O)c1ccc2c(c1)c1cc(C(C)=O)ccc1n2CCNC(C)C`, the Potency is reported as 1840 nM (active).
In the case of `O=C(Nc1nc2cccc(-c3ccc(CN4CCS(=O)(=O)CC4)cc3)n2n1)C1CC1`, the Potency is reported as 18400 nM (active).
For `C=CCNC1=C2C[C@@H](C)C[C@H](OC)[C@H](O)[C@@H](C)/C=C(\C)[C@H](OC(N)=O)[C@@H](OC)/C=C\C=C(/C)C(=O)NC(=CC1=O)C2=O`, the “activity change, negative = inhibition” value was -32.6% (inactive).
With `Cc1cc(Nc2cc(NC(=O)c3c(Cl)cccc3Cl)ccn2)nc(N)n1` the Potency was 4630 nM (active).
With `CN1CCN(Cc2ccc(NC(=O)Nc3ccc(Oc4cc(NC(=O)C5CC5)ncn4)cc3)cc2C(F)(F)F)CC1` the Potency was 146 nM (active).
For `COc1cccc2c1C(=O)c1c(O)c3c(c(O)c1C2=O)C[C@@](O)(C(=O)CO)C[C@@H]3O[C@H]1C[C@H](N)[C@H](O)[C@H](C)O1`, the Potency was 1040 nM (active).
With `C[C@H]1C[C@@H]2[C@H]([C@@H](O)C[C@@]3(C)[C@H]2CC[C@]3(O)C(=O)CO)[C@@]2(C)C=CC(=O)C=C12` the “activity change, negative = inhibition” value was -18% (inactive).
For `N#CCC1(n2cc(-c3ncnc4[nH]ccc34)cn2)CN(C2CCN(C(=O)c3ccnc(C(F)(F)F)c3F)CC2)C1`, the Potency was 3680 nM (active).
For `C[C@]12C=CC(=O)C=C1CC[C@@H]1[C@@H]2[C@@H](O)C[C@@]2(C)[C@H]1CC[C@]2(O)C(=O)CO`, the “activity change, negative = inhibition” value was -28.8% (inactive).

Source: PubChem BioAssay AID1347415 (National Center for Advancing Translational Sciences (NCATS), 2020)
